This is an account of results in PubChem BioAssay.

Values without a mark were called inactive. Activity calls are given as the source filed them.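 The calls were made as follows: active = z-score of at least 1.8 in each of two replicates, scored against plate mean and spread of sample wells; inactive = the rest.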

This assay in a line: galactose survival enhancers in mitochondrial complex I cybrids – cell-based, galactose medium, ATP luminescence, primary screen (AID 1645843).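 Also: positive z means more ATP and so rescue of galactose-driven cybrid death.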 The settings on record: complex I mutant cybrid cells, 72 h, stronger effect = higher value.
On to `NC(=O)NCc1cn(C2CCN(C(=O)C3CCCCCC3)CC2)nn1`, for which the z-score was -0.575.

`COc1ccccc1N1CCN(C(=O)Nc2n[nH]c(Cc3ccccc3)n2)CC1`: the z-score is -0.935.

Take `CC(CC12CC3CC(CC(C3)C1)C2)n1cnc2nccnc2c1=O` (stereo not given): the z-score is 1.54.

As to `c1coc(-c2nc3c(cnn3Cc3cccs3)[nH]2)c1`, the z-score is -0.74.

Turning to `CCCCc1cc(=O)[nH]c(-c2ccc(CN3CCC(F)(F)CC3)cc2)n1`, the z-score was 0.255.

On to `O=C1CN(c2ncnc3sccc23)CCN1Cc1ccc(F)cc1`, for which the z-score is 0.19.

On to `COc1ccccc1-c1noc(CN2CCOC2=O)n1`, for which the z-score is 1.68.

Regarding `c1ccc(Cn2ccnc2CNc2ncnc3nc[nH]c23)cc1`, the z-score was -0.435.

Take `O=c1c2sccc2ncn1Cc1nc2ccccc2[nH]1`: the z-score is 0.03.

Take `CCn1cnc(NC(=O)NC2CCN(Cc3ccncc3)CC2)n1`: the z-score was 3.54 (active).

Take `Cc1cc(CN[C@@H](C)C(N)=O)c(C)s1`: the z-score is 0.04.

With `CC(CCCC(C)(C)O)CCN1CCC(N(C)CCO)CC1` (stereo not given), the z-score is -0.505.

On to `CCCCc1cn(C2CCN(C3CCCC(C)(C)C3)CC2)nn1` (stereo not given), for which the z-score is -0.56.

For the compound `Cc1nnc(NC(=O)N(C)CC2COc3ccccc3O2)s1` (stereo not given), the z-score is 0.025.

Regarding `Cc1nsc(NC(=O)NC(C)c2ccc(Cl)cc2)n1` (stereo not given), the z-score is -0.26.

`c1cnn(-c2ccc(N3CCC(N4CCC4)CC3)cc2)c1`: the z-score is -0.48.

Take `OC1(c2ccccc2)CCN(Cc2ccccc2Cl)C1` (stereo not given): the z-score was -1.11.

As to `c1nc(-c2ccc3c(c2)OCCO3)c2sccc2n1`, the z-score is 0.225.

Turning to `CCn1nc(CC(C)C)cc1C(=O)N1CCC(n2cc(C(C)(C)O)nn2)CC1`, the z-score was -0.53.

In the case of `CCN(C(=O)c1cc(-c2cnc(C3CC3)nc2)nc2cc(C)ccc12)C(C)C`, the z-score was 1.41.

`CN(Cc1nc(-c2cccnc2)no1)C(=O)c1nc2ccccc2s1`: the z-score is 0.26.

Turning to `COc1ccc(-c2nc(N)nc(Nc3ccc(C)cc3)n2)cc1F`, the z-score was -0.745.

Consider `CCCCc1cn(C2CCN(C(=O)C3CCCO3)CC2)nn1` (stereo not given), for which the z-score is -0.535.

Consider `CCn1cc(-c2cc(C(=O)N3CCN(C)C(=O)C3C)c3ccc(C)cc3n2)cn1` (stereo not given), for which the z-score is -0.19.

Consider `O=C(C1CCCCCC1)N1CCC(n2cc(-c3ccccn3)nn2)CC1`, for which the z-score is -0.545.

As for `COc1nccnc1-c1ccc2c(c1)OCO2`, the z-score is 0.365.

Regarding `Cc1nn(C)c(C)c1-c1ccnc(NCC(C)Oc2cccnc2)n1` (stereo not given), the z-score is 1.26.

In the case of `COC(=O)CCC(=O)N1CCc2[nH]nc(-c3ccc4c(c3)OCO4)c2C1`, the z-score is -0.12.

Consider `O=C(CC1CCCCCC1)N1CCC(n2cc(C3CC3)nn2)CC1`, for which the z-score was -0.455.

Regarding `COc1ccccc1-c1noc(C(C)n2cccn2)n1` (stereo not given), the z-score is -0.115.

Turning to `CCCC(NC(=O)c1ccc[n+]([O-])c1)c1ccccc1` (stereo not given), the z-score was -0.43.

For `Cn1ncc(NC(=O)CCc2cn3ccccc3n2)n1`, the z-score is 0.67.

Turning to `CCN(Cc1ccncc1)C(=O)c1cc(-c2cnc(C)nc2)nc2c(C)cccc12`, the z-score was -0.835.

Consider `CC(C)c1nc(Cn2cnc3ccsc3c2=O)cs1`, for which the z-score is -0.55.

With `O=C(Nc1ccc2nccnc2c1)c1csc(Cc2ccccc2)n1`, the z-score was -1.07.

As for `COc1ccc(CNCC2COCCO2)cc1OC` (stereo not given), the z-score is 3.29 (active).

For `CCCn1cnc(NC(=O)NC2CCN(Cc3ccccc3)CC2)n1`, the z-score is 0.58.

Consider `O=C(O)C1(Oc2cccc(-c3cccc4ncccc34)c2)CCCC1`, for which the z-score was -0.5.

`Cc1cccc2ncn(C3CC(C)(C)NC(C)(C)C3)c(=O)c12`: the z-score was -0.515.

In the case of `Cn1ccnc1C(=O)c1cccc(-c2ccccc2Cl)c1`, the z-score was -0.515.
